Source: PubChem BioAssay (National Center for Advancing Translational Sciences (NCATS))
Only some compounds are listed: those with a hit (about 3.1% of all), similar ones and a draw of the others.
S16 F2sN tox = Cell viability qHTS assay in S16 Pmp22-F2sN cells; S16 Pmp22-F2sN Schwann cells viability, CellTiter-Glo, 24 h; Potency, µM (highest dose often 57.5 µM), actives largely listed as cytotoxic; 43,000 compounds, 0.48% hits; AID 1508642, 2021; further: nearly all actives have a fitted effect of over 65% in size
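CellTiter-Glo counter-screen, qHTS, 1536-well. Cells: S16(c9) Pmp22-F2sN, 500-1,000/well in DMEM + 10% FBS. Cpd 23 nL pin transfer, 24 h, 37C/5% CO2. Read: luminescence, CCD imager.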
pS6 MEF inh = Acumen qHTS Assay for Inhibitors of the mTORC1 Signaling Pathway in MEF (Tsc2-/-, p53-/-) Cells: Sytravon; Tsc2-/- p53-/- MEF, phospho-rpS6 immunofluorescence/PI, 24 h; Potency, µM (doses to about 38.3 µM), usual class: inhibitors; 44,000 compounds, 0.78% hits; AID 493208, 2011; further: nearly all actives have a fitted effect of over 50% in size
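Immunofluorescence of rpS6 phosphorylation in Tsc2-/-, p53-/- MEFs after 24 h compound exposure, normalized to propidium iodide signal. Activity is expressed as % positive cells, thresholded with 7.5 nM rapamycin.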
PMP22 txn = Cell-based coincidence reporter assay to measure PMP22 gene transcription in S16 Pmp22-F2sN cells - Primary screen | Potency, µM (titrated, usually from 57.5 µM), actives largely listed as inhibitors | S16 Pmp22-F2sN Schwann cells (luciferase reporters placed in the Pmp22 gene), FLuc/NLuc coincidence luminescence, 24 h | 43,000 compounds, 2% hits | AID 1508649, 2021; active means clear falling dose curves in both reporters; inconclusive means both reporters move, but less clearly or upward; inactive means either reporter flat; the % is the NLuc reporter signal
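Transcriptional readout in edited S16(c9) cells: two luciferases reported from the Pmp22 locus, measured in turn after 24 h compound incubation.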
p53null 32C tox = qHTS Screen for Compounds that Selectively Target Cancer Cells with p53 Mutations: Cytotoxicity of p53 Null Cells at the Permissive Temperature | Potency, µM (titrated, usually from 46.1 µM), actives largely listed as cytotoxic | AID 903, 2007 | 55,000 compounds, 0.62% hits | H1299-neo p53 null cells, ATP luminescence, 24 h, 32C; further: nearly all actives have a fitted effect of over 55% in size
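ATP-content luminescence in p53-null H1299-neo cells after 24 h compound exposure (up to 46 uM) at 32C permissive temperature; 0% and 100% killing set by DMSO and 100 uM tamoxifen; Hill-equation AC50.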
SKOV3 invasion = Primary qHTS assay for Inhibitors of ovarian cancer metastasis using an organotypic tumor microenvironment (TME) model. SKOV3ip1-GFP adhesion/invasion on 3D omental model, fluorescence. AID 1963576, 2024. Potency, µM (top dose mostly 45.8 µM), hits mostly inhibitors. 46,000 compounds, 0.1% hits; further: nearly all actives have a fitted effect of over 65% in size
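A 3D layer of primary human omental fibroblasts, mesothelial cells, fibronectin and collagen I, grown 48 hr, received SKOV3ip1-GFP cells in serum-free medium plus compounds at 0.36-46 umol/L. After 2 hr RT and 16 hr 37 C, fixed adherent GFP cells were counted; normalized to DMSO and tomatine.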
p53null 39C kill = qHTS Screen for Compounds that Selectively Target Cancer Cells with p53 Mutations: Cytotoxicity of p53 Null Cells at the Nonpermissive Temperature; H1299 p53-null (neo) cells, 39C, ATPlite viability, 24 h; Potency, µM (doses to about 46.1 µM), most hits filed as cytotoxic; 55,000 compounds, 0.97% hits; further: nearly all actives have a fitted effect of over 50% in size
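H1299 lung cancer cells, p53-null (H1299-neo) or expressing p53 A138V (H1299-p53A138V), were plated overnight at 37C, then exposed to compounds at up to 46 uM for 24 hr at 39C. Viability was read by ATP-based luminescence.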
Hits are given with their value; – = inactive; ? = inconclusive; · = no result shown. Unless noted, the call rests on the fitted dose curve; in most records, active means well fitted curve in the direction sought with a large enough effect; inconclusive means small, poorly fitted or top-dose-only effect, or another doubt; inactive means no such curve, though single readings can be large; an effect the other way counts as inactive or inconclusive.

SMILES | S16 F2sN tox | pS6 MEF inh | PMP22 txn | p53null 32C tox | SKOV3 invasion | p53null 39C kill
COc1ccc(OC)c(NC(=O)c2nnn(CC(=O)Nc3ccc(C(C)C)cc3)c2N)c1 | – | 16.5µM | – | – | – | ?
CCOc1cc(C(c2c(C)[nH]n(-c3ccccc3)c2=O)c2c(C)[nH]n(-c3ccccc3)c2=O)ccc1O | – | – | 9.5µM | – | ? | –
Cc1ccc(-n2ncc(C(=O)NCCN3CCC(Cc4ccccc4)CC3)c2C2CCN(C(=O)OC(C)(C)C)CC2)cc1 | ? | ? | ? | ? | ? | 20µM
Cc1[nH]nc2ccc(-c3cncc(OC[C@@H](N)Cc4ccccc4)c3)cc12 | · | · | · | · | – | ·
CS[C@H]1SC[C@@H]2C(=O)N(C)[C@H](C(C)C)C(=O)OC[C@H](NC(=O)c3cnc4ccccc4n3)C(=O)N[C@H](C)C(=O)N(C)[C@@H]1C(=O)N(C)[C@H](C(C)C)C(=O)OC[C@H](NC(=O)c1cnc3ccccc3n1)C(=O)N[C@H](C)C(=O)N2C | · | · | · | · | – | ·
O=C(NC1CC1)c1ccc(Cn2c(SCc3ccccc3F)nc3cccnc32)cc1 | ? | – | ? | ? | – | 12.6µM
Cc1nnc(NC(=O)C(=O)c2cc(C)n(-c3ccc(C)c(C)c3)c2C)s1 | ? | – | 2.89µM | – | – | –
Cc1ccc(C)c(CSc2ccc3nnc(CCNS(=O)(=O)c4ccccc4)n3n2)c1 | – | – | – | – | – | –
COc1cccc(NC(=O)CSc2c3c(nc4ccccc24)CCCC3)c1 | ? | ? | ? | – | 11µM | –
COc1ccc(S(=O)(=O)Nc2cccc(-c3ccc(N4CCC(C)CC4)nn3)c2)c(OC)c1 | · | – | · | 13µM | – | 13µM
COc1ccc(N2CCN(C(=O)C(C)n3nc(C)c4sc5ccccc5c4c3=O)CC2)cc1 (stereo unspecified) | – | 1.3µM | ? | – | ? | 13µM
COc1cc(NC(=O)c2cccc(F)c2)ccc1NC(=O)c1cc2ccccc2o1 | – | 16µM | – | – | – | –
CCc1cc(C(C)=NOCc2ccc(C3CCCCC3)c(C(F)(F)F)c2)ccc1CN1CC(C(=O)O)C1 | · | · | · | · | – | ·
CC(=O)c1ccc(S(=O)(=O)Nc2ccc(-c3ccc(N4CCCCC4)nn3)cc2)cc1 | · | – | · | ? | – | 16µM
CCCCC(=O)OC1=C(C(=O)c2ccccc2)N(CC)S(=O)(=O)c2ccccc21 | – | – | – | – | – | ?
C#Cc1cccc(Nc2ncnc3cc(OC)c(OCCCCCCC(=O)NO)cc23)c1 | · | · | · | · | – | ·
Cc1ccccc1C(=O)c1ccc(Nc2ccc(Br)cc2N)cc1Cl | · | · | · | · | – | ·
Cc1cc(OCCCc2c(C(=O)O)n(Cc3cccnc3)c3c(-c4c(COc5ccc(N6CCN([S+](C)(=O)[O-])CC6)cc5)nn(C)c4C)cccc23)cc(C)c1Cl | · | · | · | · | – | ·
Cc1ccc(S(=O)(=O)c2nc(-c3ccc(F)cc3)oc2SCC(N)=O)cc1 | · | · | · | – | · | –
CCOc1ccc(S(=O)(=O)N(C(=O)c2ccncc2)c2ccc3oc(C)c(C(=O)OC)c3c2)cc1 | ? | 5.2µM | ? | – | – | ?
O=C(NCC(c1ccco1)S(=O)(=O)c1cccs1)c1ccc(Cl)cc1 (stereo unspecified) | – | – | – | – | – | –
Cc1ccc(O)c(NC(=O)c2cc(-c3ccccc3O)no2)c1 | – | ? | – | – | – | –
CN(Cc1ccccc1)C(=O)CSc1c2c(nc3ccc(Cl)cc13)CCCC2 | ? | 13µM | ? | ? | ? | 13µM
COc1ccc(CSc2nc3ncccc3[nH]2)cc1 | – | – | – | 11µM | – | 11µM
Cc1ccc(C)c(NC(=O)CSc2nnc3[nH]c(=O)cc(-c4ccccc4)n23)c1 | – | – | ? | 1.6µM | – | ?
CCc1ccc2nc(N3CCC(C(=O)O)CC3)sc2c1 | – | – | – | 7.94µM | – | 5.01µM
CCOc1ccc(-c2nc3ccccc3c(=O)o2)cc1 | – | – | – | 3.98µM | – | 6.31µM
